Among the data in PubChem BioAssay AID463173 (ICCB-Longwood Screening Facility, Harvard Medical School, 2010) are survival values, retold here.

The whole screen tested about 52,000 compounds, of which about 1,700 (3.3%) were called active. Rule as the data show it: active = survival mostly below about 52% (no sharp cut-off); inactive = mostly above about 56%. The entries come from a sample that favours actives as a whole.

In the experiment the test system is Wild type. Put plainly: S. aureus survival, RN4220 and DeltatarO strains – OD600, teichoic acid synthesis inhibitors, primary screen (AID 463173). To be noted: S. aureus RN4220 wild type/DeltatarO growth, OD600, 18 h, hits give low values, concentration not given here.
Consider `COC(=O)C1=C(C)OC(N)=C(C#N)C12C(=O)Nc1ccc(C)cc12` (stereo not given), for which the survival is 96% (inactive).
To `CCOc1ccc(-n2c(/C=C/c3ccccc3)nc3ccccc3c2=O)cc1` belongs 136% (inactive); to `COc1ccc(-c2nc(CN3C(=O)CN=C(c4ccccc4)c4ccccc43)c(C)o2)cc1`, 93% (inactive).
The figure for `O=C(COc1ccccc1)N1CCN(Cc2ccc(Br)cc2)CC1` is 100% (inactive).
With `O=c1c2ccccc2nc(/C=C/c2ccccc2)n1-c1ccccc1F`, the survival was 97% (inactive).
For `N#Cc1cc2c(nc1SCC(=O)Nc1ccc(F)c(Cl)c1)C1CCN2CC1`, the survival is -2% (active).
To `Nc1c2c(nc3sc4c(c13)CCCC4)CCCC2` belongs 118% (inactive).
The figure for `O=C1NC(=O)C(C(CC(=O)c2ccccc2)c2ccccc2)C(=O)N1` (stereo not given) is 116% (inactive); for `Nc1c(C(=O)Nc2ccc(Br)cc2F)sc2nc3c(cc12)N1CCC3CC1` it is 134% (inactive); for `O=C(Nc1ccc(Br)cc1C(=O)c1ccccc1Cl)c1ccc(Br)cc1` it is 136% (inactive).
As for `O=C(CN1C(=O)CN=C(c2ccccc2)c2ccccc21)Nc1cccc(C(F)(F)F)c1`, the survival was 48% (inactive).
For `CCCSc1nc2ccccc2c(=O)n1-c1ccccc1OC`, the survival was -1% (active).
With `Nc1c(C(=O)Nc2ccc(F)c(Cl)c2)sc2nc3c(cc12)N1CCC3CC1`, the survival is 105% (inactive).
As for `Cc1cccc(Cn2cccc(C(=O)Nc3nnc(C)s3)c2=O)c1`, the survival is 71% (inactive).
As for `NC(=O)CN1C2CCC1CC(NC(=O)C1CC1)C2` (stereo not given), the survival was 103% (inactive).
For the compound `COC(=O)c1ccc(NC(=O)c2cccn(Cc3ccccc3C)c2=O)cc1`, the survival is 88% (inactive).
Consider `CCOc1ccc2nc(NC(=O)c3cccn(Cc4ccc(C)cc4)c3=O)sc2c1`, for which the survival is 76% (inactive).
As for `COc1cccc(-n2c(/C=C/c3ccccc3O)nc3ccccc3c2=O)c1`, the survival was 20% (inactive).
As for `Cc1ccccc1-n1c(/C=C/c2ccc(N(C)C)cc2)nc2ccccc2c1=O`, the survival is 7% (active).
For the compound `CCCCn1c(=O)c(C(=O)NC)c(O)c2ccccc21`, the survival is 112% (inactive).
Consider `Nc1c(C(=O)Nc2ccc(OC(F)(F)F)cc2)sc2nc3c(cc12)N1CCC3CC1`, for which the survival is 167% (inactive).
Regarding `O=c1[nH]c2ccccc2c(=O)n1-c1ccc(Cl)c(Cl)c1`, the survival was 91% (inactive).
As to `COc1cccc(-n2c(/C=C/c3cccc(C)c3)nc3ccccc3c2=O)c1`, the survival is 0% (active).
For `O=c1c2ccccc2nc(/C=C\c2ccc(F)cc2)n1-c1ccccc1F`, the survival is 71% (inactive).
As for `Cc1cccc(-n2c(/C=C/c3ccccc3O)nc3ccccc3c2=O)c1`, the survival was 12% (inactive).
